Assay outcomes deposited in PubChem BioAssay by several laboratories.
TIM10 inh: inhibits growth of TIM10 yeast strain; inhibition, % at 10 µM; S. cerevisiae TIM10 strain growth, BacTiter-Glo luminescence, 24 h; 1.4% of 330,000 active;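 active = inhibition of 40% or more at the single tested concentration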;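 also: wild-type TIM10 isogenic control strain grown at permissive 25 °C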
tim10-1 inh: inhibits growth of tim10-1 mutant yeast; S. cerevisiae tim10-1 ts strain growth, BacTiter-Glo, 24 h; inhibition, % at 20 µM; 2.2% of 330,000 active;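 active = inhibition of at least 40%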;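 also: mutant grown at 25 °C; 0% = DMSO wells with yeast and 100% = wells holding no yeast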
V-ATPase pH: regulators of yeast V-ATPase proton transport; S. cerevisiae, pHLuorin cytosolic pH fluorescence; response, % at 10 µM; 0.37% of 350,000 active; AID 504577; in the data active = response mostly above about 7.3%, no sharp cut-off; inactive = mostly below about 5.4%; also: actives read high
PfHsp90 set2: reduces growth (ATP signal) of yeast expressing P. falciparum Hsp90. S. cerevisiae expressing PfHsp90, BacTiter-Glo ATP, 48 h; yeast lacking PDR1 and PDR3 efflux regulators. inhibition, % at 9.4 µM. 0.32% of 310,000 active. AID 504621;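 active = every replicate shows inhibition above about 80%, whatever the replicate mean, limit read from the data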;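 also: 0% = DMSO neutral controls and 100% = 20 µM radicicol positive controls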
tim23-1 inh: inhibits growth of tim23-1 mutant yeast; 1.3% of 330,000 active; S. cerevisiae tim23-1 growth, BacTiter-Glo luminescence, 24 h; inhibition, % at 20 µM;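 active = growth inhibition of the mutant yeast at or above 50%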;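 also: temperature-sensitive mutant grown at 25 °C; plate controls were DMSO-treated mutant yeast for no effect and medium wells lacking yeast for full effect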
tim10-1 conf: confirmation of tim10-1 mutant yeast growth inhibitors. shares compounds with tim10-1 inh. S. cerevisiae tim10-1 ts strain growth, BacTiter-Glo, 24 h. inhibition, % at 20 µM. 56% of 7,400 active;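 active = inhibition of yeast growth at or above a set limit in either of two repeat tests at 20 µM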;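 also: tim10-1 mutant grown at permissive 25 °C to find synthetic lethal compounds; 0% = DMSO yeast wells and 100% = medium wells without yeast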
tim10 confirm: TIM10 yeast growth inhibition, confirmed; shares compounds with TIM10 inh; S. cerevisiae tim10 strain growth, BacTiter-Glo luminescence, 24 h; inhibition, % at 10 µM; 63% of 4,600 active; AID 463215;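 active = inhibition of yeast growth at or above a set limit in either of two replicates at 10 µM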;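 also: this counterscreen used the strain with wild-type TIM10; 0% = yeast with DMSO and 100% = medium wells lacking yeast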
* = called active by the depositor; . = not tested or not shown. The list is not random: actives were taken first. Their share in the collection is about 3.7%.

SMILES | TIM10 inh | tim10-1 inh | V-ATPase pH | PfHsp90 set2 | tim23-1 inh | tim10-1 conf | tim10 confirm
CNc1cc(CSC)nc(SCc2ccc(Cl)cc2Cl)n1 | 44* | 49* | 0 | -15 | 48 | 41* | 37*
O=C(CSc1ccccc1F)NNC(=O)c1ccncc1 | 1 | 0 | 1 | 6 | -6 | . | .
COc1ccc(C2=NN(C(=O)c3ccco3)C(c3cccs3)C2)cc1OC (configuration not stated) | . | . | -4 | . | . | . | .
O=c1c2sc(-c3ccccc3)cc2nc2n1CCC2 | 78* | 64* | 1 | 67 | 50 | 65* | 73*
C/C(=N\NC(=S)NCc1ccccc1)c1cccc(Br)c1 | 45* | 42* | -2 | -12 | 30 | 27 | 24
COc1ccc(/C=N/NC(=O)c2ccoc2C)cc1COc1c(C)cccc1C | 42* | 41* | 0 | 0 | 39 | 30* | 14
COc1ccc(C(NC(=O)C(C)C)c2ccc3cccnc3c2O)cc1 (configuration not stated) | -46 | 4 | -9 | 60 | 38 | . | .
CCOC(=O)c1cc(-c2ccc(OC)cc2)n[nH]1 | 12 | 30 | -2 | 5 | 16 | . | .
CCOC(=O)C1=C(C)c2ccccc2N(C(=O)OC)C1(C)C(=O)OCC (configuration not stated) | 3 | 12 | -1 | 5 | 44 | . | .
COc1ccc(-c2cn[nH]c2-c2ccc(OCc3ccc([N+](=O)[O-])cc3)cc2O)cc1 | 42* | 47* | -5 | -14 | 28 | 12 | -6
CCc1cc2ccc(C)cc2nc1SCC(=O)NNC(=O)c1ccco1 | 42* | 40* | -2 | -14 | 12 | 20 | 15
O=C(NN=Cc1c(O)ccc2ccccc12)c1ccncc1 | . | . | -4 | -17 | . | . | .
CC(=O)NNc1nc2ccccc2s1 | -3 | 5 | -3 | -10 | 4 | . | .
CCN1C(=O)/C(=C/N(C(C)=O)c2ccccc2)N(c2ccccc2)C1=S | 50* | 45* | 1 | 2 | 29 | 42* | -39
Oc1ccc(C(=S)N2CCN(c3cccc(Cl)c3)CC2)cc1 | 54* | 41* | 4 | -4 | 25 | 53* | 48*
CCOc1ccc(S(=O)(=O)NCCC(=O)N2CC=C(c3ccccc3)CC2)cc1 | 14 | 17 | -2 | -22 | 34 | . | .
Cc1onc(-c2ccccc2Cl)c1C(=O)O/N=C(\N)c1ccccc1 | 55* | 49* | 0 | 1 | 32 | 63* | 45*
Cc1ccc(C(=O)OCC(=O)N(CC(C)C)c2c(N)n(Cc3ccccc3)c(=O)[nH]c2=O)o1 | -1 | 4 | -5 | . | 6 | . | .
c1ccc2c(c1)nc(N1CCOCC1)c1c3ccccc3[nH]c21 | 49* | 40* | 0 | -10 | 44 | 21 | 61*
C[C@@H](C(=O)NCCc1ccccc1)N1C(=O)N2CCc3c([nH]c4ccccc34)[C@@]2(C)C1=O | -1 | -11 | 0 | 3 | 14 | . | .
O=C(O)c1ccc(NS(=O)(=O)Cc2ccc(Cl)c(Cl)c2)cc1 | . | . | 1 | -1 | . | . | .
COc1ccc(/C(C)=N/NC(=S)NCCc2ccccc2)cc1 | 47* | 41* | 0 | -26 | 44 | 35* | 13
Cc1c(N2C(=O)/C(=C\C3CC=CCC3)SC2=S)c(=O)n(-c2ccccc2)n1C (configuration not stated) | 42* | 46* | 7 | . | 48 | 39* | 33*
CCCCn1c(N)c(N(CCOC)C(=O)CCS(=O)(=O)c2ccc(C)cc2)c(=O)[nH]c1=O | . | . | 1 | . | . | . | .
Cc1ccccc1OCC(=O)NC(=S)Nc1ccc(Br)c(C)n1 | 10 | 7 | 0 | -5 | 27 | . | .
SMILES | TIM10 inh | tim10-1 inh | V-ATPase pH | PfHsp90 set2 | tim23-1 inh | tim10-1 conf | tim10 confirm
CCCc1cc(NCc2ccccn2)n2nc(C)c(-c3ccccc3)c2n1 | 47* | 43* | -1 | 107* | 45 | 58* | 76*
O=C(/C=C/c1cccc(OCc2ccccc2)c1)c1cccnc1 | 65* | 57* | 1 | 1 | 37 | 50* | 52*
Cc1ccc(/C(N)=N/OC(=O)c2ccc3c(c2)OCO3)cc1 | 63* | 56* | 2 | 2 | 26 | 52* | -12
O=c1cc(-c2c(F)c(F)c(F)c(F)c2F)oc2c(F)c(F)c(F)c(F)c12 | 54* | 42* | . | . | 31 | 46* | 41*
Nc1nnc(-c2ccc(F)cc2)s1 | 2 | 11 | 4 | 3 | 13 | . | .
C[C@H]1CN([C@@H](C)CO)C(=O)c2cc(Br)cnc2O[C@H]1CN(C)C(=O)Cc1ccccn1 | . | . | -2 | . | . | . | .
COc1cc(CN2CCCC(N3CCN(c4ccccc4C)CC3)C2)ccc1O (configuration not stated) | -7 | -2 | -3 | -7 | -2 | . | .
Cc1cc(C)c(OCC(=O)OCC(=O)NC2CCCCCCC2)c(C)c1 | 4 | 8 | -2 | 0 | 10 | . | .
C(=N\Nc1nc2ccccc2[nH]1)/c1ccccn1 | . | . | 3 | 26 | . | . | .
c1coc(-c2nnc(-c3cccs3)o2)c1 | 17 | -10 | -1 | -21 | 9 | . | .
CN(C)c1ccc(/C=C2\SC(N3CCCCC3)=NC2=O)cc1 | -1 | 22 | -4 | 20 | 47 | . | .
CC(C)(C)C1CCNC(=O)CC1 (configuration not stated) | . | . | 0 | . | . | . | .
O=C(Nc1cccc(Cl)c1N1CCCC1)c1ccc([N+](=O)[O-])o1 | 40* | 47* | 1 | 3 | 22 | 41* | 27
CCOC(=O)C(C(=O)OCC)C(Nc1ccccc1)c1ccccc1 (configuration not stated) | 43* | 61* | -2 | -12 | 37 | 50* | -19
Clc1cc(-c2ccccc2)nc(-c2ccccc2)n1 | 20 | 24 | -2 | 6 | 26 | . | .
Cc1onc(-c2ccccc2)c1C(=O)O/N=C(\N)c1ccc([N+](=O)[O-])o1 | 51* | 50* | 1 | -2 | 34 | 29 | 48*
Cc1cc(NC(=O)C2CC2)ncc1NC(=O)C12CC3CC(CC(C3)C1)C2 | 48* | 54* | 0 | 30 | 48 | 40* | -21
Cn1cccc1/C=C1\CC(C(C)(C)C)C/C(=C\c2cccn2C)C1=O (configuration not stated) | 41* | 45* | -2 | . | 40 | 43* | 42*
COc1ccc(C(=O)c2ccc3oc(-c4ccc(OC)cc4)c(-c4ccc(O)cc4)c3c2)cc1 | 10 | 14 | -6 | -8 | 17 | . | .
CCC(C(=O)O/N=C(\N)c1ccc(Cl)cc1)c1ccccc1 (configuration not stated) | 63* | 75* | -7 | -21 | 11 | 63* | 71*
CCCc1cc(N2CCCC2)n2nc(C)c(-c3ccccc3)c2n1 | 51* | 47* | 6 | . | 46 | 23 | 19
C=CC[C@H](CC(=O)NCCO)C(=O)NC[C@@H](OC(=O)[C@@H](CC=C)CC(=O)OC(C)(C)C)c1ccccc1 | 4 | -8 | 0 | 12 | -7 | . | .
